# In PubChem BioAssay (NCATS):
# “And” between values parts separate entries of the source, which are not always exact repeats. Equal entries are not always repeated. Records with an inconclusive call do not appear. Where a call stands in place of a potency, no number is given. The source made the active and inactive calls. Unless noted, calls come from the whole dose curve; as a rule, active = well fitted curve in the direction sought with a large enough effect; inconclusive = small, poorly fitted or top-dose-only effect, or another doubt; inactive = no such curve, though single readings can be large; an effect the other way counts as inactive or inconclusive.
# Tests used:
# [1] = target: Catechol O-methyltransferase (Homo sapiens) (UniProt P21964); assay: Confirmatory Screen for Target Class Profiling of Small Molecule Inhibitors of Methyltransferases (AID 1745852; calls by dose curve; note: potency is the fitted concentration of half-maximal effect); conditions: MTase-Glo luminescence, SAH detection, recombinant enzyme; measured here: COMT max response; stronger effect = lower value
# [2] = target: Guanidinoacetate N-methyltransferase (Homo sapiens) (UniProt Q14353); assay: as above; conditions: MTase-Glo luminescence, SAH detection, recombinant enzyme; activity change, negative = inhibition: at 57.3 µM (top of the series)
# [3] = target: Nicotinamide N-methyltransferase (Homo sapiens) (UniProt P40261); assay: as above; conditions: MTase-Glo luminescence, SAH detection, recombinant enzyme; measured here: NNMT max response; stronger effect = lower value
# [4] = target: Phenylethanolamine N-methyltransferase (Homo sapiens) (UniProt P11086); assay: as above; conditions: MTase-Glo luminescence, SAH detection, recombinant enzyme; measured here: PNMT max response; stronger effect = lower value
# [5] = NCATS anti-infectives library activity on the primary C. elegans qHTS viability assay (AID 1745855; calls by dose curve); conditions: C. elegans worm area imaging, day 7; series mostly up to 41.8 µM
# Outline: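 Viability read-out is GFP fluorescence of PE254-GFP-FLuc C. elegans, measured by laser cytometry (488 nm) at day 0, 3 and 7. Ten L1 worms per well were incubated 7 days at 21 °C with compounds and bacterial capsules in S medium.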
# [6] = target: Glutathione peroxidase 1 (Homo sapiens) (UniProt P07203); assay: Primary qHTS Assay for Inhibitors of Recombinant Selenoprotein Glutathione Peroxidase 1 (GPX1) (AID 1845191); conditions: recombinant GPX1, GR-coupled NADPH fluorescence, 15 min; series mostly up to 48.8 µM; note: nearly all actives have a fitted effect of over 65% in size
# Outline: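 10 nM GPX1 + cpd, 30 min RT; start w/ 1 mM GSH, 0.5 mM cumene hydroperoxide, 0.5 mM NADPH, 100 nM GR, 0.01% BSA; buffer 50 mM Tris-HCl pH 7.5, 2 mM EDTA, 150 mM NaCl; Fl 340/450, 0 & 15 min.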
# [7] = target: Phospholipid hydroperoxide glutathione peroxidase GPX4 (Homo sapiens) (UniProt P36969); assay: Primary qHTS Assay for Inhibitors of Recombinant Selenoprotein Glutathione Peroxidase 4 (GPX4) (AID 1845192); conditions: recombinant GPX4, GR-coupled NADPH fluorescence, 15 min; series mostly up to 50 µM; note: nearly all actives have a fitted effect of over 65% in size; note: potency is the fitted concentration of half-maximal effect
# Outline: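 NADPH consumption, followed by fluorescence at 340/450 nm between 0 and 15 min, reports GPX4 activity via coupled glutathione reductase (100 nM). Enzyme 200 nM was pre-exposed to compound 30 min; 0.5 mM cumene hydroperoxide and 1 mM GSH served as substrates.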
# [8] = target: Luciferin 4-monooxygenase (Photinus pyralis) (UniProt P08659); assay: Primary firefly luciferase (FLuc) qHTS assay for identification of artifact compounds. (AID 1845220); conditions: purified firefly luciferase, luminescence, 5 min; series mostly up to 54.1 µM; note: nearly all actives have a fitted effect of over 60% in size
# Outline: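 Compounds sat 15 min at room temperature with 10 uM luciferin and 10 uM ATP (pH 7.6 Tris acetate). Firefly luciferase (10 nM final) was then added, and luminescence was read 5 min later. Data normalized to no-enzyme and DMSO controls were Hill-fitted.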
# [9] = Primary fluorescence-based thiol-reactive (MSTI) qHTS assay for identification of artifact compounds. (AID 1845221); conditions: MSTI thiol-reactivity probe, 1 h; series mostly up to 53.8 µM; note: nearly all actives have a fitted effect of over 65% in size; note: potency is the fitted concentration of half-maximal effect
# Outline: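 Compounds were incubated 1 h at room temperature in the dark with the MSTI probe (4 uM) in PBS pH 7.4, 2% DMSO. Signals were normalized between Acetyl-MSTI and MSTI.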
# [10] = NCATS anti-infectives library activity on HEK293 viability as a counter-qHTS vs the C. elegans viability qHTS (AID 1745854); conditions: HEK293 viability counter-screen; series mostly up to 41.8 µM;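 note: HEK293 cells exposed to compounds for 24 hr before the viability read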
# Outline: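 Compounds were acoustically plated (several concentrations, 1:5, final up to 41.7 uM), then 1500 HEK293 cells added per well and incubated 24 hr at 37C, 5% CO2. CellTiter-Glo was added and luminescence read after 10 min.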
# [11] = target: Rap guanine nucleotide exchange factor 4 (Homo sapiens) (UniProt Q8WZA2); assay: Confirmatory qHTS for agonist of cAMP-regulated guanine nucleotide exchange factor 4 (EPAC2) (AID 1645884); conditions: EPAC2 GEF activity, Rap1B-BODIPY-GDP fluorescence; series mostly up to 154 µM;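 note: nucleotide exchange releases bodipy-GDP from Rap1 and this lowers its fluorescence; nearly all actives have a fitted effect of over 65% in size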
# [12] = target: Rap guanine nucleotide exchange factor 4 (Homo sapiens) (UniProt Q8WZA2); assay: Confirmatory qHTS for antagonist of cAMP-regulated guanine nucleotide exchange factor 4 (EPAC2) (AID 1645885); conditions: EPAC2 Rap1B-BODIPY-GDP exchange fluorescence, biochemical; series mostly up to 114 µM; note: nearly all actives have a fitted effect of over 25% in size
# [13] = target: Rap guanine nucleotide exchange factor 3 (Homo sapiens) (UniProt O95398); assay: Counterscreen qHTS for antagonist of cAMP-regulated guanine nucleotide exchange factor 3 (EPAC1) (AID 1645888); conditions: Rap1B-BODIPY-GDP nucleotide exchange, fluorescence; series mostly up to 30.8 µM;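 note: fluorescence loss as bound BODIPY-GDP is released from Rap1B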
# Outline: (§1)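 Rap1B-BODIPY-GDP 250 nM + GDP 50 uM; cpds 7-pt, final 9.74 nM–152 uM (activator mode) or from 7.32 nM upwards (inhibitor mode); RT; FI 480/540 nm at 5 and 30 min, then ± cAMP, reread.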
# [14] = target: Rap guanine nucleotide exchange factor 3 (Homo sapiens) (UniProt O95398); assay: Counterscreen qHTS for agonist of cAMP-regulated guanine nucleotide exchange factor 3 (EPAC1) (AID 1645889); conditions: EPAC1 Rap1B-BODIPY-GDP exchange, fluorescence; series mostly up to 30.8 µM; note: nearly all actives have a fitted effect of over 40% in size
# Outline: as §1
# [15] = Viability counterscreen for agonist of constitutive androstane receptor (CAR) against the NCATS DSHEA and TCM libraries (AID 1794838); conditions: HepG2 cell viability counterscreen, CAR agonist assay, co-treated with 0.75 µM CAR antagonist; series mostly up to 40 µM;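 note: HepG2 cells with CYP2B6 reporter and hCAR plus 0.75 µM PK11195 antagonist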
# Outline: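 HepG2-CYP2B6-hCAR cells (2,500/well) attached 5 h, then got compounds plus 0.75 uM PK11195 final. After 24 h at 37C, viability read by CellTiter-Fluor fluorescence (Ex/Em 405/540 nm).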
# [16] = HepG2 viability counterscreen (readout 2: ATP content) against the NCATS DSHEA and TCM libraries (AID 1794840); conditions: ATP content luminescence; series mostly up to 27.3 µM;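 note: HepG2 cells exposed to substances for about 24 h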
# Outline: (§2)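 HepG2 cells (1,000 cells/well) attached ~4 h, then treated ~24 h at 37C with substances. Protease activity read by GF-AFC (25 uM final, 30 min, Ex/Em 380/510 nm); ATP content then by CellTiter-Glo luminescence.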
# [17] = HepG2 viability counterscreen (readout 1: protease activity) against the NCATS DSHEA and TCM libraries (AID 1794841); conditions: qHTS concentration series; series mostly up to 27.3 µM;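 note: cells exposed to compounds for about 24 h before the protease read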
# Outline: as §2
# Sequence of Phospholipid hydroperoxide glutathione peroxidase GPX4 (Homo sapiens) (P36969 whole entry, looked up): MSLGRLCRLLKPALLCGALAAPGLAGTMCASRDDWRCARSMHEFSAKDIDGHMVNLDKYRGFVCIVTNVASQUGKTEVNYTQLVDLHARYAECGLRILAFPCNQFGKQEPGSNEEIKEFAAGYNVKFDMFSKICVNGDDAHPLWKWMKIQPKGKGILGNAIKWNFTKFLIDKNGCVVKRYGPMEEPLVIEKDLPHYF
# Sequence of Phenylethanolamine N-methyltransferase (Homo sapiens) (P11086 whole entry, looked up): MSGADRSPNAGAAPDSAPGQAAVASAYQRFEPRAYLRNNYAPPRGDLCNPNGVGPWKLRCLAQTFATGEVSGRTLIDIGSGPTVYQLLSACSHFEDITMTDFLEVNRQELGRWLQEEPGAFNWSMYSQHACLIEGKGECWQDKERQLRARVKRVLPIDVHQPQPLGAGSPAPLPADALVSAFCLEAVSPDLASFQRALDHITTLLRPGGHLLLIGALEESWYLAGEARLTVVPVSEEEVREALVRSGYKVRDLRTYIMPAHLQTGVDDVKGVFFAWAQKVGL
# Sequence of Nicotinamide N-methyltransferase (Homo sapiens) (P40261 whole entry, looked up): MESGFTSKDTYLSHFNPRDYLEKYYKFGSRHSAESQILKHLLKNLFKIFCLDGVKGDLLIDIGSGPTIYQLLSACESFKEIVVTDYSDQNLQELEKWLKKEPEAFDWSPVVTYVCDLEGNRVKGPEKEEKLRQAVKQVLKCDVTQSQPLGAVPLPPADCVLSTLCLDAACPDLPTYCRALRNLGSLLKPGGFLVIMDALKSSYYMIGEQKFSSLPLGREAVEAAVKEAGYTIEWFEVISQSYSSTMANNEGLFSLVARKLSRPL
# Sequence of Glutathione peroxidase 1 (Homo sapiens) (P07203 whole entry, looked up): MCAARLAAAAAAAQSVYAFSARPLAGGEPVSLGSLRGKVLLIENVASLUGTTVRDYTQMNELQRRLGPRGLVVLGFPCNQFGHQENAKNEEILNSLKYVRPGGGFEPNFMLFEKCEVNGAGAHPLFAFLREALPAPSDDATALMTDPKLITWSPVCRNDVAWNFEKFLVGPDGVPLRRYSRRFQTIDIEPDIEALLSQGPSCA
# Sequence of Rap guanine nucleotide exchange factor 4 (Homo sapiens) (Q8WZA2 whole entry, looked up): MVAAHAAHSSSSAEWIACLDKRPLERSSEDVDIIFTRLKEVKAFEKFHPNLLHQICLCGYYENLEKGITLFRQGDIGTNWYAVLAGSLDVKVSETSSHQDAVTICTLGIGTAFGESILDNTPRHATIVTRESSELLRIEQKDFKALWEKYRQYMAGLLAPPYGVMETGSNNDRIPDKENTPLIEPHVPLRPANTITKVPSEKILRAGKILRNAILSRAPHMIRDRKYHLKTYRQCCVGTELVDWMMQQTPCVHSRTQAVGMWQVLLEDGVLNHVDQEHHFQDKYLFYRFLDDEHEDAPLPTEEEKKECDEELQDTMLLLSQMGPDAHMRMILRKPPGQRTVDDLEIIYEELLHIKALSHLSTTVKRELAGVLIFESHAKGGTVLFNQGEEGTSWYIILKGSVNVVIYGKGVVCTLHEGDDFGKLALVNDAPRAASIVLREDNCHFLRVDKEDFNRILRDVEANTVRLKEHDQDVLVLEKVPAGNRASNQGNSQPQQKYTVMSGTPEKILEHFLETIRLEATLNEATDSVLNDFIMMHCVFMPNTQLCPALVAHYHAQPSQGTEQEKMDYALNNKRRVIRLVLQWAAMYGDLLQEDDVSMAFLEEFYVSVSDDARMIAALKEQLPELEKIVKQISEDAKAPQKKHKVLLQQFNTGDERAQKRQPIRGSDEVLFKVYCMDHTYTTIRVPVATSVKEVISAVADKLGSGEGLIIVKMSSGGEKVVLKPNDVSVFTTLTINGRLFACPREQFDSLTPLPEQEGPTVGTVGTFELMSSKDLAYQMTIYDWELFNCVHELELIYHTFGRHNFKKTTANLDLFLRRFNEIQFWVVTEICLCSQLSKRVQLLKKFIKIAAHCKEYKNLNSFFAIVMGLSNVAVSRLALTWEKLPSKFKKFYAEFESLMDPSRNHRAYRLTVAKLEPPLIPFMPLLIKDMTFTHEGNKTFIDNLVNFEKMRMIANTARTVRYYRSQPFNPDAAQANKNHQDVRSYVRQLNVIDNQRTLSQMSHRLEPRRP
# Sequence of Catechol O-methyltransferase (Homo sapiens) (P21964 whole entry, looked up): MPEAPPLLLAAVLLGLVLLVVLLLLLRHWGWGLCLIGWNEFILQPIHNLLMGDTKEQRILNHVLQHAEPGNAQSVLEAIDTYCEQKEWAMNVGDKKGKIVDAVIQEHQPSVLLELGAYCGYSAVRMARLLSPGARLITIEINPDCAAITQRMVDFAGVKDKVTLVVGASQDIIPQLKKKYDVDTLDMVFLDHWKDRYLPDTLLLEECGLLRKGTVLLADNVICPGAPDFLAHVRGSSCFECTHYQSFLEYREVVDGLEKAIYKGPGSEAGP
# Sequence of Rap guanine nucleotide exchange factor 3 (Homo sapiens) (O95398 whole entry, looked up): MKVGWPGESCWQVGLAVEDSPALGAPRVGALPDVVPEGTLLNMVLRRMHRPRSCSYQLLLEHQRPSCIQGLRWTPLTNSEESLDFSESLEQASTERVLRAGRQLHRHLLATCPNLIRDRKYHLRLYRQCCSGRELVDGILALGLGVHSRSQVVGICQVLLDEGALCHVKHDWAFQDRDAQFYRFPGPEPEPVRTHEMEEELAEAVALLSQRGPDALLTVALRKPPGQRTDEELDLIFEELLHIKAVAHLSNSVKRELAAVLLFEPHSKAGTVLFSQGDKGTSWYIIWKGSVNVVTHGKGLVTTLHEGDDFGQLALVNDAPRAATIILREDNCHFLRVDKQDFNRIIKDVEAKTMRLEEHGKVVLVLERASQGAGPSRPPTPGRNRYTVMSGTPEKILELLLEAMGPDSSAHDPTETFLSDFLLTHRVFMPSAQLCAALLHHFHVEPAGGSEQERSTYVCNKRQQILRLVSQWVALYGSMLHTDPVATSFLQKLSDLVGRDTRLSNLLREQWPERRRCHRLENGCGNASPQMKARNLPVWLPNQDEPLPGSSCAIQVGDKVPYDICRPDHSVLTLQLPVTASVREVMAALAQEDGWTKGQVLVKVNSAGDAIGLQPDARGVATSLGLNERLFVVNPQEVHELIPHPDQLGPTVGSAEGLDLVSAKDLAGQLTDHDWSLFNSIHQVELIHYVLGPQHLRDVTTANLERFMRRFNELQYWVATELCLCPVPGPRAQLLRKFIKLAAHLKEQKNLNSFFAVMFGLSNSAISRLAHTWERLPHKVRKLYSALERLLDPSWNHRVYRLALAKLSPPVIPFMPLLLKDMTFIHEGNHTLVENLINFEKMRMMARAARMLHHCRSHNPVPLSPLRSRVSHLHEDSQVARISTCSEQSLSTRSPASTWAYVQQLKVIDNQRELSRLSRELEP
compound,measurement,setting,value
CN(C)CCCNC(=O)c1ccc(-c2cc(O)c3ncccc3c2)cc1,activity,[1],-84% and -99.6%
same,"activity change, negative = inhibition",[2],2.82% and 3.64%
same,activity,[3],-0.93% and -8.84%
same,activity,[4],-2.71% and -2.66%
same,Potency,[5],inactive
same,Potency,[6],inactive
same,Potency,[7],inactive
same,Potency,[8],inactive
c1cc(OCCN2CCCCC2)cc(-c2n[nH]c3ccc(-c4ncn[nH]4)cc23)c1,activity,[1],-3.59%
same,"activity change, negative = inhibition",[2],2.7%
same,activity,[3],-12.9%
same,activity,[4],-6.71%
same,Potency,[6],inactive
same,Potency,[7],inactive
same,Potency,[8],inactive
same,Potency,[9],inactive
Nc1ncnc2c1c(-c1cccc(OCc3ccccc3)c1)cn2C1CC(CN2CCC2)C1 (stereo not drawn),activity,[1],-26%
same,Potency,[2],30.4 µM (active)
same,activity,[3],-29.1%
same,activity,[4],-91.7%
same,Potency,[6],inactive
same,Potency,[7],inactive
same,Potency,[8],inactive
same,Potency,[9],inactive
CCN1C[C@H](C)n2c(c(O)c3c(=O)n(Cc4ccc(F)c(Cl)c4)nc(C(=O)NC)c32)C1=O,outcome,[10],inactive
same,Potency,[5],inactive
same,Potency,[6],inactive
same,Potency,[7],inactive
same,Potency,[8],inactive
same,Potency,[9],29.9 µM (active)
CC(C)CN(C[C@@H](O)[C@H](Cc1ccccc1)NC(=O)O[C@H]1CO[C@H]2OCC[C@H]21)S(=O)(=O)c1ccc(N)cc1,outcome,[10],inactive
same,Potency,[6],inactive
CCOC(=O)c1c(CSc2ccccc2)n(C)c2cc(Br)c(O)c(CN(C)C)c12,outcome,[10],inactive
same,Potency,[6],inactive
NS(=O)(=O)c1ccc(Nc2nc(OCC3CCCCC3)c3[nH]cnc3n2)cc1,activity,[1],-14.9%
same,"activity change, negative = inhibition",[2],-2.65%
same,activity,[3],-73.9%
same,activity,[4],-14.7%
same,Potency,[6],inactive
same,Potency,[8],inactive
same,Potency,[9],inactive
O=c1cc(-c2ccc(O)c(O)c2)oc2cc(O)cc(O)c12,Potency,[11],inactive
same,Potency,[12],inactive
same,outcome,[13],inactive
same,outcome,[14],inactive
same,Potency,[15],inactive
same,outcome,[16],inactive
same,outcome,[17],inactive
same,Potency,[6],inactive
Cc1ccccc1-n1c(Cn2nc(-c3cccc(O)c3)c3c(N)ncnc32)nc2cccc(C)c2c1=O,activity,[1],-10.8%
same,"activity change, negative = inhibition",[2],0%
same,activity,[3],-28.8%
same,activity,[4],1.94%
same,Potency,[6],inactive
same,Potency,[7],inactive
same,Potency,[8],inactive
same,Potency,[9],inactive
Cc1cn([C@@H]2C[C@@H](O)[C@H](CO)O2)c(=O)[nH]c1=O,outcome,[10],inactive
same,Potency,[6],inactive
same,Potency,[7],inactive
COc1cc2c(cc1Cc1cccc(Cl)c1F)c(=O)c(C(=O)O)cn2[C@H](CO)C(C)C,outcome,[10],inactive
same,Potency,[6],inactive
same,Potency,[7],11.2 µM (active)
